# Publication PMC7862700, “An all-to-all approach to the identification of sequence-specific readers for epigenetic DNA modifications on cytosine”
# Experiments:
# Assay in all cases: DAPPL (digital affinity profiling via proximity ligation, sequencing); 10 mM Tris-HCl pH 7.5, 50 mM NaCl, 1 mM DTT, 4% glycerol, room temperature, 30 min; GST-TFs on glutathione beads, 16-mer random dsDNA library, 0.1% formaldehyde crosslink after washing; high values mean tight binding
# FEV = target: T1, FEV (Homo sapiens, UniProt Q99581 1-238); settings: protein: recombinant; tags: N-terminal GST; dsDNA, one strand shown
# T1 sequence: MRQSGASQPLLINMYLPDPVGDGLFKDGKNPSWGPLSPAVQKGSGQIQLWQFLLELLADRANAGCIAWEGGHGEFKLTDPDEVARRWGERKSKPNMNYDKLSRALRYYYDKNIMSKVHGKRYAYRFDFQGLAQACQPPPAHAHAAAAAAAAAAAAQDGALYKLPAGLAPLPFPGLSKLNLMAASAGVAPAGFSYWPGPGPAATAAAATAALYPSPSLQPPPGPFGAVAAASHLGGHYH
# Summary of the method: (§1)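 Sequencing on an Illumina NextSeq500 followed washing, crosslinking with 0.1% formaldehyde, proximity ligation (BsaI/T4 ligase, 1 h, 37 °C) and PCR amplification of pools that had been incubated for 30 min at room temperature with 200 nmole of a random double-stranded 16-mer DNA library in Tris/NaCl/DTT/glycerol buffer. Each pool held DNA-barcoded human transcription factors, expressed in yeast as GST fusions and captured on glutathione beads, plus a tag-only sample. Binding signal is a hexamer's read frequency for a factor divided by its frequency in the tag-only sample.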
# ETV5 = ETV5 (Homo sapiens, UniProt P41161 1-510); settings: protein: recombinant; tags: N-terminal GST; dsDNA, one strand shown
# Summary of the method: as §1
# HSF1 = HSF1 (Homo sapiens, UniProt Q00613 1-529); settings: protein: recombinant; tags: N-terminal GST; chain copies: 3; dsDNA, one strand shown
# Summary of the method: as §1
# SPIC = target: T2, SPIC (Homo sapiens, UniProt Q8N5J4 1-248); settings: protein: recombinant; tags: N-terminal GST; dsDNA, one strand shown
# T2 sequence: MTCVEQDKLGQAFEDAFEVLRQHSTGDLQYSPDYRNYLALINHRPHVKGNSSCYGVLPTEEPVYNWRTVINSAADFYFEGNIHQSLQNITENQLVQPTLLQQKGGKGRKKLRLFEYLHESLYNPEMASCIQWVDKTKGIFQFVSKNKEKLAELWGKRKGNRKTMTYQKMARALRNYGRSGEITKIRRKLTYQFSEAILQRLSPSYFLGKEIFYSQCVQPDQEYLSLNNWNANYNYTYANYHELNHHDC
# Summary of the method: as §1
# ELF4 = ELF4 (Homo sapiens, UniProt Q99607 1-663); settings: protein: recombinant; tags: N-terminal GST; dsDNA, one strand shown
# Summary of the method: as §1
# ELK4 = target: T3, ELK4 (Homo sapiens, UniProt P28324-2 1-405); settings: protein: recombinant; tags: N-terminal GST; dsDNA, one strand shown
# T3 sequence: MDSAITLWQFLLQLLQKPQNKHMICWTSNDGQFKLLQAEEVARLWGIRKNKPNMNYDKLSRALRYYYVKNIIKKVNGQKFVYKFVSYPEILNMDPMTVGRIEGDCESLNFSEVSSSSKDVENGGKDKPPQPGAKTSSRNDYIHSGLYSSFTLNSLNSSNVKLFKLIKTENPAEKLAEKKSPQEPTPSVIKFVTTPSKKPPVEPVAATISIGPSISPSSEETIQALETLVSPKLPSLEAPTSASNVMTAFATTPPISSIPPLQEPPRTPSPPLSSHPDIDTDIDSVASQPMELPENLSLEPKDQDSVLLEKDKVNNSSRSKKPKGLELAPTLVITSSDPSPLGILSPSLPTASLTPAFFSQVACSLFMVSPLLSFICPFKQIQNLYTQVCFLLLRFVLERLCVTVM
# Summary of the method: as §1
# ETV2 = target: T4, ETV2 (Homo sapiens, UniProt O00321 1-342); settings: protein: recombinant; tags: N-terminal GST; dsDNA, one strand shown
# T4 sequence: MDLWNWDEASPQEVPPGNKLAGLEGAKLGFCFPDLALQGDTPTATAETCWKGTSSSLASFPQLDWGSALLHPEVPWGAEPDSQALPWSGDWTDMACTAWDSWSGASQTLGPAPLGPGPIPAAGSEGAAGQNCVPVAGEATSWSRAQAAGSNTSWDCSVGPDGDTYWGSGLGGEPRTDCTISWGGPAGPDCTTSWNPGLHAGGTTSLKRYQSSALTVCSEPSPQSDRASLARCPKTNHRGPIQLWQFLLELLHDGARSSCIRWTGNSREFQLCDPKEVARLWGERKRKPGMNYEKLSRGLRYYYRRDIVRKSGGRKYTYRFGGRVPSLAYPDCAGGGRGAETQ
# Summary of the method: as §1
# ELF3 = target: T5, ELF3 (Homo sapiens, UniProt P78545 1-371); settings: protein: recombinant; tags: N-terminal GST; dsDNA, one strand shown
# T5 sequence: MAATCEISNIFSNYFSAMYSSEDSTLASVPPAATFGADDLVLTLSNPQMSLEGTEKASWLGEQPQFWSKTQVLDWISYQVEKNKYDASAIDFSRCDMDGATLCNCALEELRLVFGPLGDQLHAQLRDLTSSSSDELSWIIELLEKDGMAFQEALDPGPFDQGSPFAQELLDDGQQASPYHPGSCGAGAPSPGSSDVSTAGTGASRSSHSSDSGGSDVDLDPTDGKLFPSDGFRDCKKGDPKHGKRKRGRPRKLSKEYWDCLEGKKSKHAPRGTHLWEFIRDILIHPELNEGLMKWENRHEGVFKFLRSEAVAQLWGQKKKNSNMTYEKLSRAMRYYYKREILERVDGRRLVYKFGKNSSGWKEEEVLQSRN
# Summary of the method: as §1
# CRX = CRX (Homo sapiens, UniProt O43186 1-299); settings: protein: recombinant; tags: N-terminal GST; dsDNA, one strand shown
# Summary of the method: as §1
# ETV1 = ETV1 (Homo sapiens, UniProt P50549 1-477); settings: protein: recombinant; tags: N-terminal GST; dsDNA, one strand shown
# Summary of the method: as §1
# ERF = target: T6, ERF (Homo sapiens, UniProt P50548 1-548); settings: protein: recombinant; tags: N-terminal GST; dsDNA, one strand shown
# T6 sequence: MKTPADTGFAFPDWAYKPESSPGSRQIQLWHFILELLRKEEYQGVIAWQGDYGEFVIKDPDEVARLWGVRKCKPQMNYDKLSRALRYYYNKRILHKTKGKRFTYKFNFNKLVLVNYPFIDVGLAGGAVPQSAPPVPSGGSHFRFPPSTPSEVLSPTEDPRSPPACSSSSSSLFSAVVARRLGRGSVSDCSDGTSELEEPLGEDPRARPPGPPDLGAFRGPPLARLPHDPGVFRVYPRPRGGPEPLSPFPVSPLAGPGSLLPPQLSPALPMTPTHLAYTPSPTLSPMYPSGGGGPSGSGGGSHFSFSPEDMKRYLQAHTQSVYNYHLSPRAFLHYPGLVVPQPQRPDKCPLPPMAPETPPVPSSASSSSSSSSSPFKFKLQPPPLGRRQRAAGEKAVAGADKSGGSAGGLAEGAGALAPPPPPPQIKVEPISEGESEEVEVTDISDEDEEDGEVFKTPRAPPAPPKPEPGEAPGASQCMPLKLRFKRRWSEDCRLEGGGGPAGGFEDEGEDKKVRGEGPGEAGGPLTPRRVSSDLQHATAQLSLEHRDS
# Summary of the method: as §1
# ETV3L = target: T7, ETV3L (Homo sapiens, UniProt Q6ZN32 1-361); settings: protein: recombinant; tags: N-terminal GST; dsDNA, one strand shown
# T7 sequence: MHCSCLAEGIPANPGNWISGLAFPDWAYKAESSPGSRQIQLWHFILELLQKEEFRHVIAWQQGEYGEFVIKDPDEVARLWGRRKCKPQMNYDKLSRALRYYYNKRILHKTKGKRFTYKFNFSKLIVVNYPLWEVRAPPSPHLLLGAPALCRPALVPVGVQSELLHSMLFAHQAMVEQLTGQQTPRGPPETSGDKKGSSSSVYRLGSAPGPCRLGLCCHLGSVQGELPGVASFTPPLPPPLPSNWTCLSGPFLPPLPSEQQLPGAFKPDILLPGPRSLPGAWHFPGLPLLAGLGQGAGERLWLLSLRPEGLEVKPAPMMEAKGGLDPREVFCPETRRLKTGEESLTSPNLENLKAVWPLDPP
# Summary of the method: as §1
# ETS2 = target: T8, ETS2 (Homo sapiens, UniProt P15036 1-469); settings: protein: recombinant; tags: N-terminal GST; dsDNA, one strand shown
# T8 sequence: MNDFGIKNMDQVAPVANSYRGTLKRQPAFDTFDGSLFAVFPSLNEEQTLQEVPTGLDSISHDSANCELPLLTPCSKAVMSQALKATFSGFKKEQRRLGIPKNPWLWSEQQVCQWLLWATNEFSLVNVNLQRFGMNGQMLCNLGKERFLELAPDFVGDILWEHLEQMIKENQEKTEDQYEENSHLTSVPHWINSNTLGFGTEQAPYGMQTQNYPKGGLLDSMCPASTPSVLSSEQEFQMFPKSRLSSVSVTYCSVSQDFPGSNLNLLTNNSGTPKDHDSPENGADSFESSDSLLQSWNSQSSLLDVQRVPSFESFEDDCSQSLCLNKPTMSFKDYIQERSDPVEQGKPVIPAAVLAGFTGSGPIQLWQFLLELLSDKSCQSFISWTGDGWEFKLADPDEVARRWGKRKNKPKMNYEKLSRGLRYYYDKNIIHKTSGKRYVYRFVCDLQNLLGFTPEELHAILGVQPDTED
# Summary of the method: as §1
# SPDEF = target: T9, SPDEF (Homo sapiens, UniProt O95238 1-335); settings: protein: recombinant; tags: N-terminal GST; dsDNA, one strand shown
# T9 sequence: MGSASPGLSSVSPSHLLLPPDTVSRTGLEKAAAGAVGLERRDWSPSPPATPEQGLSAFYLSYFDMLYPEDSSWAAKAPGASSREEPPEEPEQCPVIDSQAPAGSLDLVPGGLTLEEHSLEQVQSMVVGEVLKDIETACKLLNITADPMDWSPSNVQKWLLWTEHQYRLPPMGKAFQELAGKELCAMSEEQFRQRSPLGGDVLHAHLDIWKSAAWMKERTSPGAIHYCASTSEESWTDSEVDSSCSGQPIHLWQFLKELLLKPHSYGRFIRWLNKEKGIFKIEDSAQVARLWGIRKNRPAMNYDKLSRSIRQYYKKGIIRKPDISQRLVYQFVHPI
# Summary of the method: as §1
# ETV7 = target: T10, ETV7 (Homo sapiens, UniProt Q9Y603 1-341); settings: protein: recombinant; tags: N-terminal GST; dsDNA, one strand shown
# T10 sequence: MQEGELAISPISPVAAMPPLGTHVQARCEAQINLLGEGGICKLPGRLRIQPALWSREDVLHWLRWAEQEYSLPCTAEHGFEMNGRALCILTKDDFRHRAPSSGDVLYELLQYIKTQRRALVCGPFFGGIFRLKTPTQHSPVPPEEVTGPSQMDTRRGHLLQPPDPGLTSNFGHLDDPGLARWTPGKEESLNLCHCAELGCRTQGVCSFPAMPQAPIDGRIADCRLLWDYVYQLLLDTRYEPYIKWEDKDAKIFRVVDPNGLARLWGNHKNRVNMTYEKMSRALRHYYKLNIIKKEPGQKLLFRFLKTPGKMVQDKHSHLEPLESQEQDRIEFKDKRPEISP
# Summary of the method: as §1
# ELF5 = target: T11, ELF5 (Homo sapiens, UniProt Q9UKW6-2 1-255); settings: protein: recombinant; tags: N-terminal GST; dsDNA, one strand shown
# T11 sequence: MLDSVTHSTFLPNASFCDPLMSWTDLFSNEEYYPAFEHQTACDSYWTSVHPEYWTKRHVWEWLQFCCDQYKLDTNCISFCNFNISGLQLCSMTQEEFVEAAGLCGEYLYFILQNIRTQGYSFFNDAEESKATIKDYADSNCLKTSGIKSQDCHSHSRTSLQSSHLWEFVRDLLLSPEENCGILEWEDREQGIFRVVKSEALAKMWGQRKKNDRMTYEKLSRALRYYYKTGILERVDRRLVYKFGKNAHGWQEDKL
# Summary of the method: as §1
# ETV3 = target: T12, ETV3 (Homo sapiens, UniProt P41162-2 1-143); settings: protein: recombinant; tags: N-terminal GST; dsDNA, one strand shown
# T12 sequence: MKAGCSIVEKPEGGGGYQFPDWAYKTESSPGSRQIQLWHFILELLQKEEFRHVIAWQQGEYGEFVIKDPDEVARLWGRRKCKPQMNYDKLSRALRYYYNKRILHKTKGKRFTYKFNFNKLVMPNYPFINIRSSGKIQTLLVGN
# Summary of the method: as §1
# ETV6 = ETV6 (Homo sapiens, UniProt P41212 1-452); settings: protein: recombinant; tags: N-terminal GST; dsDNA, one strand shown
# Summary of the method: as §1
# ETV1, sequence (P50549 whole entry): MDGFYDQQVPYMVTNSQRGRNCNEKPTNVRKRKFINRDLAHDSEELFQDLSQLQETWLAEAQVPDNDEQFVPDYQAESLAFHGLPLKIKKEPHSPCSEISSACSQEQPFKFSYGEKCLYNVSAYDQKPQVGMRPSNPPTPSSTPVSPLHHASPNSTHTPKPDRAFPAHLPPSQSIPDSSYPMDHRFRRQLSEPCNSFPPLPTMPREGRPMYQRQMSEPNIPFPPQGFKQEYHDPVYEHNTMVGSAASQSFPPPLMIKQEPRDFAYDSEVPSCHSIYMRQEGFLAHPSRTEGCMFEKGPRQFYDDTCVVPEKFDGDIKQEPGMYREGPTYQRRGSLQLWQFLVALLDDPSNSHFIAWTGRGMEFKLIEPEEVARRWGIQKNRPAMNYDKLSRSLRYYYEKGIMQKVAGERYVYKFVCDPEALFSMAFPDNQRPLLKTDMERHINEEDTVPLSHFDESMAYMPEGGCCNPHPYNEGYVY
# CRX, sequence (O43186 whole entry): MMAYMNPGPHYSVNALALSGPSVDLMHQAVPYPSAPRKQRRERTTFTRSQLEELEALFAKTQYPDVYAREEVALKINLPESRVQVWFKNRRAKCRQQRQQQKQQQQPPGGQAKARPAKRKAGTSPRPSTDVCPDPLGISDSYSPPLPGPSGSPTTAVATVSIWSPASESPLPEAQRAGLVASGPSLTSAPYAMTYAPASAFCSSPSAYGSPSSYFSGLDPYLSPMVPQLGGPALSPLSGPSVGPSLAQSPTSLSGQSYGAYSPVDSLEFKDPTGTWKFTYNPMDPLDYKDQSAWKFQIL
# ETV6, sequence (P41212 whole entry): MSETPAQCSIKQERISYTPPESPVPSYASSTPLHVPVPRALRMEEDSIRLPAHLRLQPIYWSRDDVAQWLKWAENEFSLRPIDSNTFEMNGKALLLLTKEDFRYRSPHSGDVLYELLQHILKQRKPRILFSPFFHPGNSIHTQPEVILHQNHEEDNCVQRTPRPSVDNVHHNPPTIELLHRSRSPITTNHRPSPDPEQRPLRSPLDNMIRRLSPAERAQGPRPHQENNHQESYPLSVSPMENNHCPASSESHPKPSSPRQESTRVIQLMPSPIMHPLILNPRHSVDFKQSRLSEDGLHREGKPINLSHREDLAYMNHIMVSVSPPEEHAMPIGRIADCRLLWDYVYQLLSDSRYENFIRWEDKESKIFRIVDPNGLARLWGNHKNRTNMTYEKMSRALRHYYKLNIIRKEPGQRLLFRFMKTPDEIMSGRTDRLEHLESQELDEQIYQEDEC
# ELF4, sequence (Q99607 whole entry): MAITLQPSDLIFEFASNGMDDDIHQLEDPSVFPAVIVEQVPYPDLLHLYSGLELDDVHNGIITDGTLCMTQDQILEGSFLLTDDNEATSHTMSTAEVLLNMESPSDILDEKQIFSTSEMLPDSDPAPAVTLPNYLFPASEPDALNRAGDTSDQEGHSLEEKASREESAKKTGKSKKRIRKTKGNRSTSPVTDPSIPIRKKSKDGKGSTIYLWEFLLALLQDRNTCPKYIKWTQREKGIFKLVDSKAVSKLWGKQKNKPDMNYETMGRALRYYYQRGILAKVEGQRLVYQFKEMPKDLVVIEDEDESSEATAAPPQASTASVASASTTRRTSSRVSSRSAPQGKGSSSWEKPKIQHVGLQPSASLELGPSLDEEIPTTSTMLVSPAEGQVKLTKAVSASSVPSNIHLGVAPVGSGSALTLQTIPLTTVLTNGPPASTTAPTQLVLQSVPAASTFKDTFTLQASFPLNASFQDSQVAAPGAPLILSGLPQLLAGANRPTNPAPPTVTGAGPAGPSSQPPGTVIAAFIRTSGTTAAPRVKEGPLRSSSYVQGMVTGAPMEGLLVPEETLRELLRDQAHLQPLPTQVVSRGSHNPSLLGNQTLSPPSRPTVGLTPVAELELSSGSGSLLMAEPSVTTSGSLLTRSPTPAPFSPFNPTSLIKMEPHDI
# ETV5, sequence (P41161 whole entry): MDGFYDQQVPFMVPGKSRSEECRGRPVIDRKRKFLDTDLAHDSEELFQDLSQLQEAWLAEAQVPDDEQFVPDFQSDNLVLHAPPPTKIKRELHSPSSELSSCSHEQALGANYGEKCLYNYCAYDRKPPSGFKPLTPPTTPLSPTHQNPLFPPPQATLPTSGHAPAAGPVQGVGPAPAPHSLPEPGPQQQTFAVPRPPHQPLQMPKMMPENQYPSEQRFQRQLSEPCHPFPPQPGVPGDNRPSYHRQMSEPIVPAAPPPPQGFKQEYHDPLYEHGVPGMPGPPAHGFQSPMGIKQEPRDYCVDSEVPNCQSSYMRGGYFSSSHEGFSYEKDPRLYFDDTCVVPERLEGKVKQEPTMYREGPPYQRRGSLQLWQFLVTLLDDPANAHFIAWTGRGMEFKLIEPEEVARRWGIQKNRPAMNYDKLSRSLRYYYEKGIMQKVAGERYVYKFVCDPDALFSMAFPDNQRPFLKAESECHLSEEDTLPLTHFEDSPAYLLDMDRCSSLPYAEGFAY
# HSF1, sequence (Q00613 whole entry): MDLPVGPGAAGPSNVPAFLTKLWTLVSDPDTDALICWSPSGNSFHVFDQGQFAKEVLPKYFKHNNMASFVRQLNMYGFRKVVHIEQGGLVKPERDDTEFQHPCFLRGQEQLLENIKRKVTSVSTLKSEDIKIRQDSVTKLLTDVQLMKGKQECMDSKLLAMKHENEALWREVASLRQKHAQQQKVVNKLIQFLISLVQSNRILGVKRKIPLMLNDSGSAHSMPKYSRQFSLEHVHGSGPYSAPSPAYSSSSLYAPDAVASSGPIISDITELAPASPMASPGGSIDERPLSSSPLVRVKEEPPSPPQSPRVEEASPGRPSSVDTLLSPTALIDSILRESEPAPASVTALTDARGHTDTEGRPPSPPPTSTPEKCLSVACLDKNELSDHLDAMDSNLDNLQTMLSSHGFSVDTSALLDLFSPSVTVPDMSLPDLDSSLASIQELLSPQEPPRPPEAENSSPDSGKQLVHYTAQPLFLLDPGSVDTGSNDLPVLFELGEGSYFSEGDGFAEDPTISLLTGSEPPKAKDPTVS
sequence,measurement,setting,value
TACAAT,binding signal,FEV,"1.29 fold enrichment (6-mer frequency, TF over GST control)"
same,binding signal,ETV5,"1.3 fold enrichment (6-mer frequency, TF over GST control)"
same,binding signal,HSF1,"1.32 fold enrichment (6-mer frequency, TF over GST control)"
same,binding signal,SPIC,"1.25 fold enrichment (6-mer frequency, TF over GST control)"
same,binding signal,ELF4,"1.26 fold enrichment (6-mer frequency, TF over GST control)"
same,binding signal,ELK4,"1.47 fold enrichment (6-mer frequency, TF over GST control)"
same,binding signal,ETV2,"1.31 fold enrichment (6-mer frequency, TF over GST control)"
same,binding signal,ELF3,"1.36 fold enrichment (6-mer frequency, TF over GST control)"
same,binding signal,CRX,"1.44 fold enrichment (6-mer frequency, TF over GST control)"
same,binding signal,ETV1,"1.33 fold enrichment (6-mer frequency, TF over GST control)"
same,binding signal,ERF,"1.31 fold enrichment (6-mer frequency, TF over GST control)"
same,binding signal,ETV3L,"1.25 fold enrichment (6-mer frequency, TF over GST control)"
same,binding signal,ETS2,"1.34 fold enrichment (6-mer frequency, TF over GST control)"
same,binding signal,SPDEF,"1.28 fold enrichment (6-mer frequency, TF over GST control)"
same,binding signal,ETV7,"1.24 fold enrichment (6-mer frequency, TF over GST control)"
same,binding signal,ELF5,"1.24 fold enrichment (6-mer frequency, TF over GST control)"
same,binding signal,ETV3,"1.28 fold enrichment (6-mer frequency, TF over GST control)"
same,binding signal,ETV6,"1.26 fold enrichment (6-mer frequency, TF over GST control)"
